The experiment concerns V-C8 (BRCA2-deficient hamster cells). As to the kind of experiment: normalised cell viability (fraction of plate median); higher = more viable cells (less toxic). The conditions noted are these: 5 µM. Put shortly: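 Cell viability was measured with a resazurin assay, normalised to the plate median (modified robust per cent of sample) and averaged over triplicate wells. Hamster V-C8 cells lacking BRCA2 and V-C8 cells with BRCA2 restored were seeded in 96-well plates. After 24 h, library drugs from 10 mM DMSO stocks were added at a final 5 μM in 100 μl medium and left for 3 days (screen 1) or 6 days (screen 2), with solvent-only wells alongside.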

Molecules are shown by their SMILES. Counter-ions that a name gives are not always drawn. ± gives the standard deviation of the averaged measurements. In all, about 1,300 compounds were measured (“normalised cell viability”: median about 1, lowest 2% from about 0.14 on). This is one part of a sample in which the lowest values are shown more often than they occur.

Take `COc1cccc2c1C(=O)c1c(O)c3c(c(O)c1C2=O)C[C@@](O)(C(C)=O)C[C@@H]3O[C@H]1C[C@H](N)[C@H](O)[C@H](C)O1` [Daunorubicin hydrochloride]: the normalised cell viability by setting is: (treatment time: 3 days) 0.141 ± 0.011; (treatment time: 6 days) 0.124 ± 0.0055.

`CN(C)[C@@H]1C(O)=C(C(N)=O)C(=O)[C@@]2(O)C(O)=C3C(=O)c4c(O)cccc4[C@@](C)(O)[C@H]3[C@H](O)[C@@H]12` [Oxytetracycline dihydrate] registered a normalised cell viability (treatment time: 3 days) of 0.991 ± 0.015 and a normalised cell viability (treatment time: 6 days) of 0.945 ± 0.05.

On to `O=C1C=CC(=O)c2c1ccc1c2ccc2ccccc21` [Chrysene-1,4-quinone], for which the normalised cell viability runs as follows: (treatment time: 3 days) 1.02 ± 0.061; (treatment time: 6 days) 1.06 ± 0.12.

In the case of `COc1c(O[C@@H]2O[C@H](CO)[C@@H](O)[C@H](O)[C@H]2O)cc2c(c1OC)-c1ccc(SC)c(=O)cc1[C@@H](NC(C)=O)CC2` [Thiocolchicoside], the normalised cell viability reads like this: (treatment time: 3 days) 1.22 ± 0.36; (treatment time: 6 days) 0.97 ± 0.017.

With `CC(CN(C)C)C(C)(O)Cc1ccc(Cl)cc1` (centres undefined) [Clobutinol hydrochloride], the normalised cell viability turned out to be 1.05 ± 0.13 (treatment time: 3 days) and 1.11 ± 0.064 (treatment time: 6 days).

Take `CN1CCN(c2c(F)cc3c(=O)c(C(=O)O)cn(CCF)c3c2F)CC1` [Fleroxacin]: the normalised cell viability came to 0.982 ± 0.046 (treatment time: 3 days) and 0.977 ± 0.051 (treatment time: 6 days).

Regarding `Nc1c2c(nc3ccccc13)CCCC2` [Tacrine hydrochloride], the normalised cell viability (treatment time: 3 days) came out at 0.984 ± 0.031 and the normalised cell viability (treatment time: 6 days) was 1.1 ± 0.049.

For `CCN(CC)CCOC(=O)C(Cc1cccc2ccccc12)CC1CCCO1` (centres undefined) [Nafronyl oxalate], the normalised cell viability reads like this: (treatment time: 3 days) 0.1613 ± 0.00033; (treatment time: 6 days) 0.14 ± 0.0088.

Consider `C[C@@]1(O)CCOC(=O)C1` [Mevalonic-D, L acid lactone], for which the normalised cell viability runs as follows: (treatment time: 3 days) 1.12 ± 0.05; (treatment time: 6 days) 1.05 ± 0.18.

With `CCCCCNC(=N)N/N=C/c1c[nH]c2ccc(OC)cc12` [Tegaserod maleate], the normalised cell viability by setting is: (treatment time: 3 days) 0.124 ± 0.011; (treatment time: 6 days) 0.164 ± 0.016.

With `CC(=C(CCO)SSCC1CCCO1)N(C=O)Cc1cnc(C)nc1N` (stereo in doubt) [Fursultiamine Hydrochloride], the normalised cell viability by setting is: (treatment time: 3 days) 1.03 ± 0.025; (treatment time: 6 days) 1.03 ± 0.0084.

As to `COc1cccc2c1C(=O)c1c(O)c3c(c(O)c1C2=O)C[C@@](O)(C(=O)CO)C[C@@H]3O[C@H]1C[C@H](N)[C@@H](O)[C@H](C)O1` [Epirubicin hydrochloride], the normalised cell viability (treatment time: 3 days) came out at 0.123 ± 0.013 and the normalised cell viability (treatment time: 6 days) came to 0.163 ± 0.016.

In turn, `CCN(CC)CCN[C@@H](C(=O)OCCC(C)C)c1ccccc1` [Camylofine chlorhydrate] registered a normalised cell viability (treatment time: 3 days) of 1.07 ± 0.065 and a normalised cell viability (treatment time: 6 days) of 0.978 ± 0.027.

For the compound `Nc1ccc(O)c(C(=O)O)c1` [Mesalamine], the normalised cell viability is, setting by setting: (treatment time: 3 days) 1.09 ± 0.028; (treatment time: 6 days) 1.14 ± 0.27.

Consider `N=C(NCCCCCCNC(=N)NC(=N)Nc1ccc(Cl)cc1)NC(=N)Nc1ccc(Cl)cc1` [Chlorhexidine], for which the normalised cell viability stood at 0.129 ± 0.0057 (treatment time: 3 days) and 0.101 ± 0.0054 (treatment time: 6 days).

For `CCN(CC)CCOC(=O)C(c1ccccc1)C1CCCCC1` (centres undefined) [Drofenine hydrochloride], the normalised cell viability is 1.02 ± 0.038 (treatment time: 3 days) and 1.02 ± 0.07 (treatment time: 6 days).

Turning to `Cc1c(Nc2ncccc2C(=O)O)cccc1C(F)(F)F` [Flunixin meglumine], the normalised cell viability reads like this: (treatment time: 3 days) 1.1 ± 0.11; (treatment time: 6 days) 1.03 ± 0.037.

Take `COC(=O)Nc1nc2cc(C(=O)c3ccccc3)ccc2[nH]1` [Mebendazole]: the normalised cell viability by setting is: (treatment time: 3 days) 0.164 ± 0.0056; (treatment time: 6 days) 0.13 ± 0.0086.

Turning to `Clc1ccc(C(Cn2ccnc2)OCc2ccsc2Cl)c(Cl)c1` (centres undefined) [Tioconazole], the normalised cell viability was found to be 0.97 ± 0.046 (treatment time: 3 days) and 0.966 ± 0.059 (treatment time: 6 days).

On to `CN[C@H](CC(C)C)C(=O)N[C@H]1C(=O)N[C@@H](CC(N)=O)C(=O)N[C@H]2C(=O)N[C@H]3C(=O)N[C@H](C(=O)N[C@H](C(=O)O)c4cc(O)cc(O)c4-c4cc3ccc4O)[C@H](O)c3ccc(c(Cl)c3)Oc3cc2cc(c3O[C@@H]2O[C@H](CO)[C@@H](O)[C@H](O)[C@H]2O[C@H]2C[C@](C)(N)[C@H](O)[C@H](C)O2)Oc2ccc(cc2Cl)[C@H]1O` [Vancomycin hydrochloride], for which the normalised cell viability reads like this: (treatment time: 3 days) 0.159 ± 0.01; (treatment time: 6 days) 0.141 ± 0.0064.

Turning to `CCN(CC)CCOC(=O)C(c1ccccc1)c1ccccc1` [Adiphenine hydrochloride], the normalised cell viability runs as follows: (treatment time: 3 days) 0.976 ± 0.021; (treatment time: 6 days) 1.02 ± 0.039.

For `Cc1nccn1CC1CCc2c(c3ccccc3n2C)C1=O` (centres undefined) [Ondansetron Hydrochloride], the normalised cell viability amounted to 1.07 ± 0.04 (treatment time: 3 days) and 1.1 ± 0.082 (treatment time: 6 days).

`CC(C)NCC(O)c1ccc(O)c(O)c1` (single isomer, unassigned; (+)) [(+)-Isoproterenol (+)-bitartrate salt] gave a normalised cell viability (treatment time: 3 days) of 1.028 ± 0.0063 and a normalised cell viability (treatment time: 6 days) of 0.926 ± 0.063.

Compound `Cc1ccccc1C(OCCN(C)C)c1ccccc1` (centres undefined) [Orphenadrine hydrochloride] returned a normalised cell viability (treatment time: 3 days) of 1.05 ± 0.14 and a normalised cell viability (treatment time: 6 days) of 0.964 ± 0.14.

For `N=C(N)NC(=N)NCCc1ccccc1` [Phenformin hydrochloride], the normalised cell viability by setting is: (treatment time: 3 days) 0.955 ± 0.035; (treatment time: 6 days) 0.96 ± 0.052.

Take `Cc1cc(NC(=O)C2=C(O)c3ccccc3S(=O)(=O)N2C)no1` [Isoxicam]: the normalised cell viability runs as follows: (treatment time: 3 days) 1.04 ± 0.06; (treatment time: 6 days) 1.06 ± 0.042.

On to `Clc1ccccc1CN1CCc2sccc2C1` [Ticlopidine hydrochloride], for which the normalised cell viability turned out to be 1.1 ± 0.032 (treatment time: 3 days) and 1.08 ± 0.064 (treatment time: 6 days).

`CC(=O)NC[C@H]1CN(c2ccc(N3CCOCC3)c(F)c2)C(=O)O1` [Linezolid]: the normalised cell viability (treatment time: 3 days) was found to be 1.04 ± 0.039 and the normalised cell viability (treatment time: 6 days) turned out to be 0.972 ± 0.047.

Regarding `Nc1c2ccccc2nc2ccccc12` [Aminacrine], the normalised cell viability is, setting by setting: (treatment time: 3 days) 0.127 ± 0.015; (treatment time: 6 days) 0.164 ± 0.015.

`CC=CC(=O)N(CC)c1ccccc1C` [Crotamiton]: the normalised cell viability is, setting by setting: (treatment time: 3 days) 0.866 ± 0.12; (treatment time: 6 days) 0.929 ± 0.025.

For the compound `O=C(O)c1cc(/N=N/c2ccc(S(=O)(=O)Nc3ccccn3)cc2)ccc1O` [Sulfasalazine], the normalised cell viability (treatment time: 3 days) amounted to 1.03 ± 0.056 and the normalised cell viability (treatment time: 6 days) was found to be 0.993 ± 0.046.

Consider `O=C1NCN(c2ccccc2)C12CCN(CCCC(c1ccc(F)cc1)c1ccc(F)cc1)CC2` [Fluspirilen], for which the normalised cell viability (treatment time: 3 days) amounted to 0.472 ± 0.045 and the normalised cell viability (treatment time: 6 days) worked out at 0.235 ± 0.12.
